Inconclusive results are not listed. Active and inactive are the calls of the source. How the source made its calls: active means hit-call score of the fitted dose curve at least 0.9, where 1 is the maximum; inconclusive means response in the unintended direction; inactive means score below 0.9.
Columns and labels:
[1] = test system: 5-hydroxytryptamine receptor 2C (pig); experiment: NVS_GPCR_p5HT2C: NovaScreen (NVS) G Protein-Coupled Receptor Assay for pig Serotonin, 5-Hydroxytryptamine Receptor 2C (5HT2C) (AID 2283288)
Summary of the method: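 Radioligand displacement on membranes from pig choroid plexus, detected by filter scintillation counting after 1 h. Tested first at a single 25 uM in duplicate, then in concentration-response for actives; DMSO served as baseline.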

[2] = biological target: human Opioid Receptor Mu (Opiate Mu), OPRM1 (gene 4988) (UniProt P35372); experiment: NVS_GPCR_hOpiate_mu: NovaScreen (NVS) G Protein-Coupled Receptor Assay for human Opioid Receptor Mu (Opiate Mu) (AID 2283290);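 further: hits lower bound tracer signal versus DMSO meaning displacement of the ligand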
Summary of the method: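 CHO-derived receptor protein, cell-free; radioligand displacement, filtration + scintillation counting, read at 2.5 h. DMSO = negative control/baseline. Primary: 25 uM single conc, duplicate; secondary: concentration series.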

[3] = test system: rabbit Platelet Activating Factor Receptor (PAF), gene 100354046; experiment: NVS_GPCR_rabPAF: NovaScreen (NVS) G Protein-Coupled Receptor Assay for rabbit Platelet Activating Factor Receptor (PAF) (AID 2283287)
Summary of the method: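 Rabbit platelet membrane preparation; radioligand displacement read by filter-based scintillation counting 1 h after dosing, loss of signal versus DMSO. Primary screen in duplicate at 25 uM, actives followed up in concentration series.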

[4] = biological target: mouse Cholecystokinin, CCK2 Receptor (CCKB), Cckbr (gene 12426) (UniProt P56481); experiment: NVS_GPCR_mCKKBCentral: NovaScreen (NVS) G Protein-Coupled Receptor Assay for mouse Cholecystokinin, CCK2 Receptor (CCKB) (AID 2283293)
Summary of the method: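 Mouse forebrain membrane preparation incubated 2 h with chemical and radioligand; bound radioactivity counted after filtration. Single-concentration duplicate screen at 25 uM, then concentration series to 50 uM max for hits, DMSO as baseline.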

[5] = biological target: rat Neurokinin-3 Receptor (NK3), Tacr3 (gene 24808) (UniProt P16177); experiment: NVS_GPCR_rNK3: NovaScreen (NVS) G Protein-Coupled Receptor Assay for rat Neurokinin-3 Receptor (NK3) (AID 2283310)
Summary of the method: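 Filter-based radioligand displacement on rat cortex membrane preparations, read by scintillation 2 h post-dose. Chemicals first tested in duplicate at 25 uM; actives followed up in concentration series with a 50 uM maximum.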

[6] = biological target: rat Serotonin, 5-Hydroxytryptamine Receptor 1 (5HT1), Non-Selective Binding, Htr1a (gene 24473) (UniProt P19327); experiment: NVS_GPCR_r5HT1_NonSelective: NovaScreen (NVS) G Protein-Coupled Receptor Assay for rat Serotonin, 5-Hydroxytryptamine Receptor 1 (5HT1), Non-Selective Binding (AID 2283286)
Summary of the method: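 Binding of a radioligand to rat cortex membranes is read by filtration and scintillation counting after 1 h. Compounds were screened at 25 uM in duplicate. Actives were then titrated to a top of 50 uM. DMSO is the baseline.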

[7] = biological target: rat Adrenergic, Alpha 1, Non-selective Receptor (Adra1), Adra1a (gene 29412) (UniProt P43140); experiment: NVS_GPCR_rAdra1_NonSelective: NovaScreen (NVS) G Protein-Coupled Receptor Assay for rat Adrenergic, Alpha 1, Non-selective Receptor (Adra1) (AID 2283289)
Summary of the method: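 Chemicals first screened in duplicate at 25 uM, then actives tested in concentration series up to 50 uM. Binding measured as displacement of radioligand from rat forebrain membrane receptors, 1 h, filtration with scintillation readout; DMSO baseline.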

[8] = biological target: guinea pig Serotonin, 5-Hydroxytryptamine Receptor 4 (5HT4), HTR4 (gene 100135548) (UniProt O70528); experiment: NVS_GPCR_g5HT4: NovaScreen (NVS) G Protein-Coupled Receptor Assay for guinea pig Serotonin, 5-Hydroxytryptamine Receptor 4 (5HT4) (AID 2283294)
Summary of the method: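 Compounds first screened in duplicate at 25 uM, actives followed up in concentration series. Binding measured as displacement of specific radioligand from guinea pig striatal membranes, 1 h, filter-based scintillation read-out versus DMSO baseline.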

[9] = biological target: rat Serotonin, 5-Hydroxytryptamine Receptor (5HT), Non-Selective Binding, Htr1a (gene 24473) (UniProt P19327); experiment: NVS_GPCR_r5HT_NonSelective: NovaScreen (NVS) G Protein-Coupled Receptor Assay for rat Serotonin, 5-Hydroxytryptamine Receptor (5HT), Non-Selective Binding (AID 2283295)
Summary of the method: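 Rat cortex membrane preparation incubated 1 h with radioligand and test chemical; bound radioactivity counted after filtration. Screening began in duplicate at 25 uM with concentration-series follow-up; fitting relative to DMSO.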

[10] = biological target: rat Adrenergic, Alpha 1A Receptor (Adra1A), Adra1a (gene 29412) (UniProt P43140); experiment: NVS_GPCR_rAdra1A: NovaScreen (NVS) G Protein-Coupled Receptor Assay for rat Adrenergic, Alpha 1A Receptor (Adra1A) (AID 2283296)
Summary of the method: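 Filter radiodetection after 1 h competitive binding on CEC-pretreated rat cortical membranes. Duplicate single-point screening at 25 uM; active chemicals retested across concentration series.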

[11] = test system: rat Adrenergic, Alpha 1B Receptor (Adra1B), gene 24173; experiment: NVS_GPCR_rAdra1B: NovaScreen (NVS) G Protein-Coupled Receptor Assay for rat Adrenergic, Alpha 1B Receptor (Adra1B) (AID 2283297)
Summary of the method: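 Filter-binding radioligand competition on membranes from rat liver, read after 1 h by scintillation counting. Single-concentration duplicate screen at 25 uM, followed by concentration-response on actives, normalised to DMSO.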

[12] = biological target: rat Adrenergic Receptor, Beta (Adrb), Non-selective Binding, Adrb1 (gene 24925) (UniProt P18090); experiment: NVS_GPCR_rAdrb_NonSelective: NovaScreen (NVS) G Protein-Coupled Receptor Assay for rat Adrenergic Receptor, Beta (Adrb), Non-selective Binding (AID 2283298)
Summary of the method: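 Rat cortical membranes incubated 1 h with beta-adrenergic radioligand and test chemical; bound ligand measured by filtration and scintillation counting. Screen at 25 uM duplicate, then concentration series with 50 uM maximum; loss of signal versus DMSO.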

[13] = biological target: rat Adrenergic Receptor, Alpha 2 (Adra2), Non-selective Binding, Adra2a (gene 25083) (UniProt P22909); experiment: NVS_GPCR_rAdra2_NonSelective: NovaScreen (NVS) G Protein-Coupled Receptor Assay for rat Adrenergic Receptor, Alpha 2 (Adra2), Non-selective Binding (AID 2283299)
Summary of the method: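 Filter-based scintillation counting of radioligand binding to rat cortical membrane receptors, measured 1.25 hours post-dosing; loss of signal versus DMSO indicates displacement. Initial single-concentration duplicate at 25 uM, then concentration series.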

Adra2b (gene 24174) = Adra2b (gene 24174) (UniProt P19328); experiment: NVS_GPCR_rmAdra2B: NovaScreen (NVS) G Protein-Coupled Receptor Assay for hybird cells Adrenergic, Alpha 2B Receptor (Adra2B) (AID 2283306)
Summary of the method: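 Compounds screened first at 25 uM in duplicate, with actives followed up in concentration-response; specific radioligand displacement from hybrid neuroglioma/blastoma cell membrane preparations measured by filter scintillation counting after 1 h, normalized to DMSO.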

[14] = biological target: rat Neurokinin-1 Receptor (NK1), Tacr1 (gene 24807) (UniProt P14600); experiment: NVS_GPCR_rNK1: NovaScreen (NVS) G Protein-Coupled Receptor Assay for rat Neurokinin-1 Receptor (NK1) (AID 2283309)
Summary of the method: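 Competitive radioligand binding to NK1 in rat submaxillary membranes, 1 h incubation, filtration and scintillation read-out. Compounds first screened at 25 uM in duplicate, then concentration-response for actives; signal loss relative to DMSO.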

[15] = biological target: rat Opioid Receptor, Non-selective Sodium (Na+) Binding, Oprm1 (gene 25601) (UniProt P33535); experiment: NVS_GPCR_rOpiate_NonSelectiveNa: NovaScreen (NVS) G Protein-Coupled Receptor Assay for rat Opioid Receptor, Non-selective Sodium (Na+) Binding (AID 2283311)
Summary of the method: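 Filtration radioligand binding on rat forebrain membrane preparations, read 1.5 h after dosing. Single-concentration 25 µM primary screen in duplicate, followed by singleton concentration series to 50 µM max for actives; DMSO baseline.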

[16] = biological target: rat Histamine Receptor (H3), Hrh3 (gene 85268) (UniProt Q9QYN8); experiment: NVS_GPCR_rH3: NovaScreen (NVS) G Protein-Coupled Receptor Assay for rat Histamine Receptor (H3) (AID 2283303)
Summary of the method: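 Filter-binding radioligand competition on rat forebrain membranes, 1 h incubation; compounds screened at 25 µM in duplicate and followed in concentration series to 50 µM, loss of bound signal vs DMSO.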

[17] = biological target: rat Somatostatin Receptor (SST), Sstr1 (gene 25033) (UniProt P28646); experiment: NVS_GPCR_rSST: NovaScreen (NVS) G Protein-Coupled Receptor Assay for rat Somatostatin Receptor (SST) (AID 2283314)
Summary of the method: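 Single-concentration duplicate screen (25 uM), then concentration-response up to 50 uM for chemicals passing a threshold such as 30% inhibition. Membranes came from rat forebrain. Binding was measured 1 h post-dose by filter radiodetection and scintillation, relative to DMSO.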

Measured: AC50

Sequence of rat Neurokinin-3 Receptor (NK3), Tacr3 (gene 24808) (P16177 whole entry, looked up): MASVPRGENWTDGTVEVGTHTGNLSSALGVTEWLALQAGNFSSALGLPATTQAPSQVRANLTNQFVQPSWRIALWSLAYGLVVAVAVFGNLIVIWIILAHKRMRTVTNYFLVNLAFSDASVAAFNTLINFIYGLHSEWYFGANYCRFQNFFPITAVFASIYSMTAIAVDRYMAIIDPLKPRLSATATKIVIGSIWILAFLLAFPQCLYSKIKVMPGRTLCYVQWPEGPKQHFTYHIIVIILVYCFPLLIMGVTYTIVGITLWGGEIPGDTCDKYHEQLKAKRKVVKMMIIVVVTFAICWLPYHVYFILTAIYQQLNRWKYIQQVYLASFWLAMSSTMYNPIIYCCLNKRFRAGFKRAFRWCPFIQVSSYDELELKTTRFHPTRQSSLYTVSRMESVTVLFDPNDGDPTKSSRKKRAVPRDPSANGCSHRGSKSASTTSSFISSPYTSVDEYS
Sequence of rat Opioid Receptor, Non-selective Sodium (Na+) Binding, Oprm1 (gene 25601) (P33535 whole entry, looked up): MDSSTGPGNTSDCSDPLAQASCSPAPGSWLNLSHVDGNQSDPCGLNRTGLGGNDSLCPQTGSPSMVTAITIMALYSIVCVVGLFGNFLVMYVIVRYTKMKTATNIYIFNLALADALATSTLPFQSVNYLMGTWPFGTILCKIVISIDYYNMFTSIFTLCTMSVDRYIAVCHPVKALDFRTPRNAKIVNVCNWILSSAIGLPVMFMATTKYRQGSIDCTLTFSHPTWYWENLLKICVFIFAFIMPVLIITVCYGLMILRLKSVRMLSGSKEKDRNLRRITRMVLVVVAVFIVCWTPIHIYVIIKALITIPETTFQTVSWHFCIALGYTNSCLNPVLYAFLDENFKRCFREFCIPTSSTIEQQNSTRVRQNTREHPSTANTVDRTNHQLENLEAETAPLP
Sequence of guinea pig Serotonin, 5-Hydroxytryptamine Receptor 4 (5HT4), HTR4 (gene 100135548) (O70528 whole entry, looked up): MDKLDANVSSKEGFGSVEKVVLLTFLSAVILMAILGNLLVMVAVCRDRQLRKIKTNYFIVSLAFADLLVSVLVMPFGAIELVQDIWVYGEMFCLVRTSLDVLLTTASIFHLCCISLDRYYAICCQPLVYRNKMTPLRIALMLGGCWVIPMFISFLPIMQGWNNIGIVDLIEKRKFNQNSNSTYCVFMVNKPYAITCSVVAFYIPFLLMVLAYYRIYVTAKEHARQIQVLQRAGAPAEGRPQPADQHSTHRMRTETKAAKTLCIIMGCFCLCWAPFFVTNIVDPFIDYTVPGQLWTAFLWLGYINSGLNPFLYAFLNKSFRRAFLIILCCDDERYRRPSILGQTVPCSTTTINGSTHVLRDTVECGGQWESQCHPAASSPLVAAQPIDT
Sequence of rat Serotonin, 5-Hydroxytryptamine Receptor 1 (5HT1), Non-Selective Binding, Htr1a (gene 24473) (P19327 whole entry, looked up): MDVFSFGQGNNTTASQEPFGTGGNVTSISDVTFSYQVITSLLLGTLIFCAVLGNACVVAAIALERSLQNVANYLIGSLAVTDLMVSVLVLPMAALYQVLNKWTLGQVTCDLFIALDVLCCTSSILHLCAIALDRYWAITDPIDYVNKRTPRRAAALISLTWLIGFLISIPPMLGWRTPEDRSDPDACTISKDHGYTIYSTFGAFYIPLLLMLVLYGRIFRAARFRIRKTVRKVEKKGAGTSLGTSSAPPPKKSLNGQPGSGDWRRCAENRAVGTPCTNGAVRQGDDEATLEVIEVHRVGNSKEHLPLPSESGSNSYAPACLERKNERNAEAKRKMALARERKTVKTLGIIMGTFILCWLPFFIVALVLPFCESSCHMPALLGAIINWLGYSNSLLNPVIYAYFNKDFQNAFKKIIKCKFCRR
Sequence of rat Serotonin, 5-Hydroxytryptamine Receptor (5HT), Non-Selective Binding, Htr1a (gene 24473) (P19327 whole entry, looked up): as above
Sequence of rat Adrenergic, Alpha 1, Non-selective Receptor (Adra1), Adra1a (gene 29412) (P43140 whole entry, looked up): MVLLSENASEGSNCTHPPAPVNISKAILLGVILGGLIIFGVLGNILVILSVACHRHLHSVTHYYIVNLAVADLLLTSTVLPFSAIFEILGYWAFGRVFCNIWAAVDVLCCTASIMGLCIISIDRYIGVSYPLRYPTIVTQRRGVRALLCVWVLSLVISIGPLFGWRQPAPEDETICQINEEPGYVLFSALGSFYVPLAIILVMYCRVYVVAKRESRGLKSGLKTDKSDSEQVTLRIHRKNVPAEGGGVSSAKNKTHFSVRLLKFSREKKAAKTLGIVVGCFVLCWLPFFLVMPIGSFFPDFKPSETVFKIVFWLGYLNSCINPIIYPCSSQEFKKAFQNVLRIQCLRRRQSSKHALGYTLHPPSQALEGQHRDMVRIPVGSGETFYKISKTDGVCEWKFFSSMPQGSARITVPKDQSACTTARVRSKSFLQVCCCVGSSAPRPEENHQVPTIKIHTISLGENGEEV
Sequence of rat Adrenergic, Alpha 1A Receptor (Adra1A), Adra1a (gene 29412) (P43140 whole entry, looked up): as above
Sequence of human Opioid Receptor Mu (Opiate Mu), OPRM1 (gene 4988) (P35372 whole entry, looked up): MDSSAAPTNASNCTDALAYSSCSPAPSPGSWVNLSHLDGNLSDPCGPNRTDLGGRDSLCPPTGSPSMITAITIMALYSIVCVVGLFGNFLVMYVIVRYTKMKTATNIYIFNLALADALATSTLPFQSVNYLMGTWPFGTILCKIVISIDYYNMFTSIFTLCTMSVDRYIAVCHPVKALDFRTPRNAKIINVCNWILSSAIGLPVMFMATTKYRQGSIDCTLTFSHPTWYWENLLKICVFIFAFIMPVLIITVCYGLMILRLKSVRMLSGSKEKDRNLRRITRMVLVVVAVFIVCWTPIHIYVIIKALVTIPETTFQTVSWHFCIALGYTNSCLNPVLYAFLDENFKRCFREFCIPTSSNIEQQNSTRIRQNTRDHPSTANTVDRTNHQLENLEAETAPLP
Sequence of rat Neurokinin-1 Receptor (NK1), Tacr1 (gene 24807) (P14600 whole entry, looked up): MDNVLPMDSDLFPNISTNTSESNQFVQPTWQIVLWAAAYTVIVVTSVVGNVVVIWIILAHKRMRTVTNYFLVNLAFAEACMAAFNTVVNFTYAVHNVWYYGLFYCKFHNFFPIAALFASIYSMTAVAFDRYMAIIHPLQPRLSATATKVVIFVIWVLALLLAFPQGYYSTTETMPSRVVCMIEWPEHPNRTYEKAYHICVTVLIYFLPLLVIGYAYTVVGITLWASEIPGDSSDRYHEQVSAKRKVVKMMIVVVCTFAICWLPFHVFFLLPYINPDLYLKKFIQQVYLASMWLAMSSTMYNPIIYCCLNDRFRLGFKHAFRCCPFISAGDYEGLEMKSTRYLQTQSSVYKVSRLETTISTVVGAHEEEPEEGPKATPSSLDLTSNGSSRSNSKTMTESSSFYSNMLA
Sequence of rat Adrenergic Receptor, Alpha 2 (Adra2), Non-selective Binding, Adra2a (gene 25083) (P22909 whole entry, looked up): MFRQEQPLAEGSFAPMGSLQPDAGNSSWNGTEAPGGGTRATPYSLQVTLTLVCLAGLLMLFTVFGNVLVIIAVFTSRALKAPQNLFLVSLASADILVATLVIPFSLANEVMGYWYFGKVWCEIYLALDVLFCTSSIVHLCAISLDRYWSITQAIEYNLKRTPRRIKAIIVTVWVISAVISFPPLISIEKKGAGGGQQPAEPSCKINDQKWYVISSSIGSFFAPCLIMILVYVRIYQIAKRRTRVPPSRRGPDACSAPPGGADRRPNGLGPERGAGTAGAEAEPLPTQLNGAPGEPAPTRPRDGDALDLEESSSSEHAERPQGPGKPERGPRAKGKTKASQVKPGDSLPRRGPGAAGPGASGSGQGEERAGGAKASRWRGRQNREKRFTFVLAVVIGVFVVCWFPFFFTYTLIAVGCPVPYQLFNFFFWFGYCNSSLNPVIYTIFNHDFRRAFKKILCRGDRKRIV
Sequence of rat Histamine Receptor (H3), Hrh3 (gene 85268) (Q9QYN8 whole entry, looked up): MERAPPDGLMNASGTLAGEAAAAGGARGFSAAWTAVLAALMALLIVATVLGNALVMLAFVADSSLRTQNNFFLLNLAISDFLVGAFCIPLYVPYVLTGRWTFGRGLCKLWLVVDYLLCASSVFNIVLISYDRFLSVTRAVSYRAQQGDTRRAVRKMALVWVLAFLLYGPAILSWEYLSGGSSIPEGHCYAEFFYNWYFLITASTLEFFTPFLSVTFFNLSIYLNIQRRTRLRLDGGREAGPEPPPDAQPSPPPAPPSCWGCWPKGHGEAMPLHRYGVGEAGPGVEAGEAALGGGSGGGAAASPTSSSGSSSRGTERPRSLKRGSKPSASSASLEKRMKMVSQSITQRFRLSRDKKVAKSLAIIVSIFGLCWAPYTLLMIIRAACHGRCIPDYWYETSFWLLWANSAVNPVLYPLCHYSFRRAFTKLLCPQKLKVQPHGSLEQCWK

CC(COCC(C)OC(=O)c1ccccc1)OC(=O)c1ccccc1 (stereo unspecified)
inactive: [1]

Oc1ccccc1O
inactive: [2]

CCC(C)N(C)C(=O)c1cc2ccccc2c(-c2ccccc2Cl)n1 (stereo unspecified)
active: [3] 7.29 µM | [4] 2.61 µM | [5] 6.96 µM

O=C(O)c1[nH]n(-c2ccc(S(=O)(=O)O)cc2)c(=O)c1N=Nc1ccc(S(=O)(=O)O)cc1
active: [6] 5.69 µM | [8] 15.9 µM
inactive: [7]

CSc1ccc(Oc2ccc(S(N)(=O)=O)cc2CN(C)C)cc1C
active: [1] 19.2 µM | [7] 1.08 µM | [2] 8.3 µM | [8] 0.621 µM | [9] 13.5 µM | [10] 6.58 µM | [11] 0.875 µM | [12] 25 µM | [13] 10.6 µM | Adra2b (gene 24174) 1.74 µM | [14] 25 µM | [15] 3.74 µM

CN(C)C(=O)NC1(c2ccccc2)CCN(CCC[C@]2(c3ccc(Cl)c(Cl)c3)CCCN(C(=O)c3ccccc3)C2)CC1
active: [1] 2.57 µM | [7] 6.25 µM | [2] 3.14 µM | [14] 10.5 µM | [5] 0.0731 µM | [15] 2.12 µM
inactive: [9] | [10]

COC(=O)[C@H]1[C@H]2C[C@@H]3c4[nH]c5cc(OC)ccc5c4CCN3C[C@H]2C[C@@H](OC(=O)c2cc(OC)c(OC)c(OC)c2)[C@@H]1OC
active: [3] 5.47 µM | [2] 7.12 µM | [8] 5.67 µM | [11] 21.1 µM | [5] 10.6 µM | [15] 21.1 µM
inactive: [1]

Cn1cnc2c1c(=O)[nH]c(=O)n2C
inactive: [6] | [11]

CCc1cc(C2=C(C(=O)O)N(c3ccccc3C(F)(F)F)S(=O)(=O)c3ccccc32)cc2c1OCO2
active: [3] 4.11 µM

O=C(N[C@@H](c1ccccc1)[C@@H]1CCCCN1)c1cccc(C(F)(F)F)c1Cl
active: [2] 10.8 µM | [9] 2.1 µM | [10] 16.7 µM | [13] 39.2 µM | [15] 31.4 µM | [17] 6.67 µM
inactive: [7] | [16]

CN(C)C(=O)NC1(c2ccccc2)CCN(CC[C@@]2(c3ccc(F)c(F)c3)CN(C(=O)c3ccccc3)CCO2)CC1
active: [1] 16.7 µM | [2] 14.9 µM | [9] 5.72 µM | [10] 8.08 µM | [15] 3.23 µM
inactive: [14] | [5]

CN(C)CCCN1c2ccccc2Sc2ccc(Cl)cc21
active: [6] 8.89 µM | [2] 10.3 µM | [8] 15.3 µM | [9] 0.331 µM | [11] 0.0108 µM | [14] 25 µM | [15] 9.16 µM

Nc1nc(=S)c2[nH]cnc2[nH]1
inactive: [6] | [2]

CC(C)(C)c1ccccc1
inactive: [6] | [15]

Cc1ccc(C(C)(C)C)c(O)c1
inactive: [7] | [10]

Source: PubChem BioAssay (EPA / NIEHS)
